Unmarked numbers belong to inactive results. Calls follow the shape of the dose curve; as a rule, active = well fitted curve in the direction sought with a large enough effect; inactive = no such curve, though single readings can be large or run the other way.
Test: qHTS for small molecule inhibitors of Yes1 kinase: Counter Assay (AID 686950);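 also: no kinase present so only ADP-Glo detection of a fixed ADP amount is tested; luminescence from ADP-Glo reporting ADP in a fixed ATP and ADP mixture; 0% = DMSO wells with ATP plus ADP and -100% = ATP-only wells without ADP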
Conditions: series mostly up to 76.9 µM; activity change, negative = inhibition: at the top concentration
Summary of the method: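 Luminescence read-out from ADP-Glo quantifies a fixed ADP amount (0.02 mM ADP with 0.08 mM ATP) after 60 min at room temperature; signal is normalized between DMSO wells with ATP/ADP and with 0.1 mM ATP alone.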

Q: For NS(=O)(=O)c1ccc(N=Nc2c(=O)[nH]c3ccc4[nH]cccc4c23)cc1, which “activity change, negative = inhibition” value is on record?
A: -4.38%

Q: For O=C(Nc1n[nH]c2cc(-c3ccc(F)cc3)ccc12)C1CC1, which “activity change, negative = inhibition” value is on record?
A: 4.33%

Q: Which “activity change, negative = inhibition” value does the source give for Cc1nnc(-c2ccc(C)c(-c3ccc(C(=O)Nc4cccc(C#N)c4)cc3)c2)o1 here?
A: 5.9%

Q: With O=C(Nc1ccc(Oc2ccc3nc(NC(=O)c4ccccc4)[nH]c3c2)cc1)Nc1cc(C(F)(F)F)ccc1F as the molecule, how does the “activity change, negative = inhibition” value read?
A: 6.88%

Q: With CN(C)CCOc1ccc(-c2cc(-c3ccc4c(c3)CCC4=NO)c(-c3ccncc3)o2)cc1 as the molecule, how does the “activity change, negative = inhibition” value read?
A: 21.2%

Q: Which “activity change, negative = inhibition” value does the source give for COc1ccc2ncn(-c3cc(OC(C)c4ccccc4C(F)(F)F)c(C(N)=O)s3)c2c1 (stereo not given) here?
A: 8.53%

Q: Which “activity change, negative = inhibition” value does the source give for CNC(=O)c1cncc(C=Cc2ccccc2C)c1 here?
A: 5%

Q: For COc1ccc2cc(-c3c(-c4ccncc4)nc(-c4ccc(S(C)=O)cc4)n3C)ccc2c1 (stereo not given), which “activity change, negative = inhibition” value is on record?
A: -0.218%

Q: For CNC(=O)c1cccc(C#Cc2cncnc2Nc2ccc(OCc3cccc(F)c3)c(Cl)c2)c1, which “activity change, negative = inhibition” value is on record?
A: 1.17%

Q: With COc1cc(N2CCN(C(C)C)CC2)ccc1Nc1nc(Nc2ccc(F)cc2C(N)=O)c2cc[nH]c2n1 as the molecule, how does the “activity change, negative = inhibition” value read?
A: 258%

Q: With c1cnn2ncc(-c3ccnc(NCCCN4CCOCC4)n3)c2c1 as the molecule, how does the “activity change, negative = inhibition” value read?
A: 1.83%

Q: Which “activity change, negative = inhibition” value does the source give for Fc1cccc(COc2ccc(Nc3ncnc4sc(-c5cccs5)cc34)cc2Cl)c1 here?
A: 1.37%

Q: For CCN1CCC(CC(=O)Nc2n[nH]c3nnc(-c4cccc(F)c4F)cc23)CC1, which “activity change, negative = inhibition” value is on record?
A: 2.67%

Q: With Fc1ccc(Oc2nccc(-c3c(-c4ccc(F)cc4)ncn3C3CCNCC3)n2)cc1 as the molecule, how does the “activity change, negative = inhibition” value read?
A: -2.18%

Q: Which “activity change, negative = inhibition” value does the source give for CC(=O)NCc1cccc(C#Cc2cncnc2Nc2ccc(OCc3cccc(F)c3)c(Cl)c2)c1 here?
A: -1.46%

— PubChem BioAssay (NCATS)
